Experimental data reported in the supplement of paper PMC4466140.

biological target: AgAbp1; experiment: SPOT peptide array binding signal intensity (averaged, normalized) (arbitrary units (background-subtracted, floor 0; scale differs between SH3 domains)); higher = stronger binding of the SH3 domain to the peptide
Outline: (§1)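 Cellulose membranes carried synthetic 15-mer peptides with cysteines swapped for serines. These were incubated overnight at 4°C with 10 μg/ml of GST-fused SH3 domains from four yeast species in TBS-based blocking buffer. Binding signal, detected with anti-GST antibody and quantified in Genespotter, is the normalized, background-subtracted spot intensity averaged over replicates, in arbitrary units specific to each domain.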

Binder | SPOT peptide array binding signal intensity
LLGRKRPVMERVVDI | ≤ 0

biological target: AgBbc1; experiment: as above
Outline: as §1

Binder | SPOT peptide array binding signal intensity
LLGRKRPVMERVVDI | 27

biological target: AgBem1-D1; experiment: as above
Outline: as §1

Binder | SPOT peptide array binding signal intensity
LLGRKRPVMERVVDI | 41

biological target: AgBzz1-D1; experiment: as above
Outline: as §1

Binder | SPOT peptide array binding signal intensity
LLGRKRPVMERVVDI | 47

biological target: AgBzz1-D2; experiment: as above
Outline: as §1

Binder | SPOT peptide array binding signal intensity
LLGRKRPVMERVVDI | 35

biological target: AgCyk3; experiment: as above
Outline: as §1

Binder | SPOT peptide array binding signal intensity
LLGRKRPVMERVVDI | 1

biological target: AgFus1; experiment: as above
Outline: as §1

Binder | SPOT peptide array binding signal intensity
LLGRKRPVMERVVDI | 142

biological target: AgHof1; experiment: as above
Outline: as §1

Binder | SPOT peptide array binding signal intensity
LLGRKRPVMERVVDI | 2.5

biological target: AgHse1; experiment: as above
Outline: as §1

Binder | SPOT peptide array binding signal intensity
LLGRKRPVMERVVDI | 586

biological target: AgLsb1; experiment: as above
Outline: as §1

Binder | SPOT peptide array binding signal intensity
LLGRKRPVMERVVDI | 0.25

biological target: AgLsb4; experiment: as above
Outline: as §1

Binder | SPOT peptide array binding signal intensity
LLGRKRPVMERVVDI | 65.5

biological target: AgMyo5; experiment: as above
Outline: as §1

Binder | SPOT peptide array binding signal intensity
LLGRKRPVMERVVDI | 3.5

biological target: AgNbp2; experiment: as above
Outline: as §1

Binder | SPOT peptide array binding signal intensity
LLGRKRPVMERVVDI | 144

biological target: AgRvs167; experiment: as above
Outline: as §1

Binder | SPOT peptide array binding signal intensity
LLGRKRPVMERVVDI | 3.67

biological target: AgSho1; experiment: as above
Outline: as §1

Binder | SPOT peptide array binding signal intensity
LLGRKRPVMERVVDI | 76.5

biological target: AgSla1-D1-D2; experiment: as above
Outline: as §1

Binder | SPOT peptide array binding signal intensity
LLGRKRPVMERVVDI | 18

biological target: AgSla1-D3; experiment: as above
Outline: as §1

Binder | SPOT peptide array binding signal intensity
LLGRKRPVMERVVDI | 0.5

biological target: CaAbp1-D1; experiment: as above
Outline: as §1

Binder | SPOT peptide array binding signal intensity
LLGRKRPVMERVVDI | 21

biological target: CaAbp1-D2; experiment: as above
Outline: as §1

Binder | SPOT peptide array binding signal intensity
LLGRKRPVMERVVDI | 51

biological target: CaBbc1; experiment: as above
Outline: as §1

Binder | SPOT peptide array binding signal intensity
LLGRKRPVMERVVDI | 99.5

biological target: CaBem1-D1; experiment: as above
Outline: as §1

Binder | SPOT peptide array binding signal intensity
LLGRKRPVMERVVDI | 60.5

biological target: CaBzz1-D1; experiment: as above
Outline: as §1

Binder | SPOT peptide array binding signal intensity
LLGRKRPVMERVVDI | 236

biological target: CaBzz1-D2; experiment: as above
Outline: as §1

Binder | SPOT peptide array binding signal intensity
LLGRKRPVMERVVDI | 63.5

biological target: CaCyk3; experiment: as above
Outline: as §1

Binder | SPOT peptide array binding signal intensity
LLGRKRPVMERVVDI | 46

biological target: CaFus1; experiment: as above
Outline: as §1

Binder | SPOT peptide array binding signal intensity
LLGRKRPVMERVVDI | 398

biological target: CaHof1; experiment: as above
Outline: as §1

Binder | SPOT peptide array binding signal intensity
LLGRKRPVMERVVDI | 0.5

biological target: CaHse1; experiment: as above
Outline: as §1

Binder | SPOT peptide array binding signal intensity
LLGRKRPVMERVVDI | 54

biological target: CaLsb1; experiment: as above
Outline: as §1

Binder | SPOT peptide array binding signal intensity
LLGRKRPVMERVVDI | ≤ 0

biological target: CaLsb4; experiment: as above
Outline: as §1

Binder | SPOT peptide array binding signal intensity
LLGRKRPVMERVVDI | 163

biological target: CaMyo5; experiment: as above
Outline: as §1

Binder | SPOT peptide array binding signal intensity
LLGRKRPVMERVVDI | 10.8

biological target: CaNbp2; experiment: as above
Outline: as §1

Binder | SPOT peptide array binding signal intensity
LLGRKRPVMERVVDI | 595

biological target: CaRvs167; experiment: as above
Outline: as §1

Binder | SPOT peptide array binding signal intensity
LLGRKRPVMERVVDI | 14.8

biological target: CaRvs167-3; experiment: as above
Outline: as §1

Binder | SPOT peptide array binding signal intensity
LLGRKRPVMERVVDI | 1.75

biological target: CaSho1; experiment: as above
Outline: as §1

Binder | SPOT peptide array binding signal intensity
LLGRKRPVMERVVDI | 374

biological target: CaSla1-D1-D2; experiment: as above
Outline: as §1

Binder | SPOT peptide array binding signal intensity
LLGRKRPVMERVVDI | 154

biological target: CaSla1-D3; experiment: as above
Outline: as §1

Binder | SPOT peptide array binding signal intensity
LLGRKRPVMERVVDI | 150

biological target: ScAbp1; experiment: as above
Outline: as §1

Binder | SPOT peptide array binding signal intensity
LLGRKRPVMERVVDI | 33

biological target: ScBbc1; experiment: as above
Outline: as §1

Binder | SPOT peptide array binding signal intensity
LLGRKRPVMERVVDI | 5.5

biological target: ScBem1-D1; experiment: as above
Outline: as §1

Binder | SPOT peptide array binding signal intensity
LLGRKRPVMERVVDI | 3

biological target: ScBzz1-D1; experiment: as above
Outline: as §1

Binder | SPOT peptide array binding signal intensity
LLGRKRPVMERVVDI | 29.5

biological target: ScBzz1-D2; experiment: as above
Outline: as §1

Binder | SPOT peptide array binding signal intensity
LLGRKRPVMERVVDI | 24.5

biological target: ScCyk3; experiment: as above
Outline: as §1

Binder | SPOT peptide array binding signal intensity
LLGRKRPVMERVVDI | 31.5

biological target: ScFus1; experiment: as above
Outline: as §1

Binder | SPOT peptide array binding signal intensity
LLGRKRPVMERVVDI | 163

biological target: ScHof1; experiment: as above
Outline: as §1

Binder | SPOT peptide array binding signal intensity
LLGRKRPVMERVVDI | 1

biological target: ScHse1; experiment: as above
Outline: as §1

Binder | SPOT peptide array binding signal intensity
LLGRKRPVMERVVDI | 552

biological target: ScLsb1; experiment: as above
Outline: as §1

Binder | SPOT peptide array binding signal intensity
LLGRKRPVMERVVDI | 13.2

biological target: ScLsb2; experiment: as above
Outline: as §1

Binder | SPOT peptide array binding signal intensity
LLGRKRPVMERVVDI | ≤ 0

biological target: ScLsb3; experiment: as above
Outline: as §1

Binder | SPOT peptide array binding signal intensity
LLGRKRPVMERVVDI | 140

biological target: ScLsb4; experiment: as above
Outline: as §1

Binder | SPOT peptide array binding signal intensity
LLGRKRPVMERVVDI | 27.5

biological target: ScMyo3; experiment: as above
Outline: as §1

Binder | SPOT peptide array binding signal intensity
LLGRKRPVMERVVDI | 4

biological target: ScMyo5; experiment: as above
Outline: as §1

Binder | SPOT peptide array binding signal intensity
LLGRKRPVMERVVDI | 1.5

biological target: ScNbp2; experiment: as above
Outline: as §1

Binder | SPOT peptide array binding signal intensity
LLGRKRPVMERVVDI | 254

biological target: ScPex13; experiment: as above
Outline: as §1

Binder | SPOT peptide array binding signal intensity
LLGRKRPVMERVVDI | 53.5

biological target: ScRvs167; experiment: as above
Outline: as §1

Binder | SPOT peptide array binding signal intensity
LLGRKRPVMERVVDI | 7.67

biological target: ScSho1; experiment: as above
Outline: as §1

Binder | SPOT peptide array binding signal intensity
LLGRKRPVMERVVDI | 412

biological target: ScSla1-D1-D2; experiment: as above
Outline: as §1

Binder | SPOT peptide array binding signal intensity
LLGRKRPVMERVVDI | 158

biological target: ScSla1-D3; experiment: as above
Outline: as §1

Binder | SPOT peptide array binding signal intensity
LLGRKRPVMERVVDI | 78.5

biological target: SpAbp1-D1; experiment: as above
Outline: as §1

Binder | SPOT peptide array binding signal intensity
LLGRKRPVMERVVDI | ≤ 0

biological target: SpBbc1; experiment: as above
Outline: as §1

Binder | SPOT peptide array binding signal intensity
LLGRKRPVMERVVDI | 5.5

biological target: SpBzz1-D1; experiment: as above
Outline: as §1

Binder | SPOT peptide array binding signal intensity
LLGRKRPVMERVVDI | 158

biological target: SpBzz1-D2; experiment: as above
Outline: as §1

Binder | SPOT peptide array binding signal intensity
LLGRKRPVMERVVDI | ≤ 0

biological target: SpCyk3; experiment: as above
Outline: as §1

Binder | SPOT peptide array binding signal intensity
LLGRKRPVMERVVDI | 1

biological target: SpHof1; experiment: as above
Outline: as §1

Binder | SPOT peptide array binding signal intensity
LLGRKRPVMERVVDI | 104

biological target: SpHof1-2; experiment: as above
Outline: as §1

Binder | SPOT peptide array binding signal intensity
LLGRKRPVMERVVDI | 9.5

biological target: SpHof1-3; experiment: as above
Outline: as §1

Binder | SPOT peptide array binding signal intensity
LLGRKRPVMERVVDI | 29.5

biological target: SpHse1; experiment: as above
Outline: as §1

Binder | SPOT peptide array binding signal intensity
LLGRKRPVMERVVDI | 470

biological target: SpLsb1; experiment: as above
Outline: as §1

Binder | SPOT peptide array binding signal intensity
LLGRKRPVMERVVDI | 0.5

biological target: SpLsb4; experiment: as above
Outline: as §1

Binder | SPOT peptide array binding signal intensity
LLGRKRPVMERVVDI | 140

biological target: SpMyo1; experiment: as above
Outline: as §1

Binder | SPOT peptide array binding signal intensity
LLGRKRPVMERVVDI | 5

biological target: SpNbp2; experiment: as above
Outline: as §1

Binder | SPOT peptide array binding signal intensity
LLGRKRPVMERVVDI | 99.5

biological target: SpPex13; experiment: as above
Outline: as §1

Binder | SPOT peptide array binding signal intensity
LLGRKRPVMERVVDI | 16

biological target: SpRvs167; experiment: as above
Outline: as §1

Binder | SPOT peptide array binding signal intensity
LLGRKRPVMERVVDI | 14.3

biological target: SpSla1-D1-D2; experiment: as above
Outline: as §1

Binder | SPOT peptide array binding signal intensity
LLGRKRPVMERVVDI | ≤ 0

biological target: SpSla1-D3; experiment: as above
Outline: as §1

Binder | SPOT peptide array binding signal intensity
LLGRKRPVMERVVDI | 35
